Assay outcomes (PubChem)
PNC inhibitor: perinucleolar compartment assembly inhibition; activity change (PNC), negative = inhibition, % at 10 µM; actives 3.1% (n = 140,000); PC3M PTB-GFP, PNC prevalence imaging, 16 h; stronger effect = lower value;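 active = readout at or below -70, meaning at least 70% loss of cells showing the perinucleolar compartment, a nuclear body marking cancer cells; inconclusive = readout between -30 and a set limit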;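 also: plate controls were DMSO wells for no effect and camptothecin positive control wells for full effect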
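Compounds are pinned in duplicate onto adhered PC3M cells stably expressing GFP-tagged PTB and incubated 16 h at 37 C. Cells are then fixed, nuclei stained with Hoechst, and PNC-positive cells counted.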
Lamin A splicing: changes lamin A minigene splicing in HeLa cells | actives 0.01% (n = 200,000) | Potency, µM (titrated, usually from 46.1 µM), inactives show at the highest dose ratio change, negative = inhibition, hits mostly inhibitors | HeLa LMNA splicing GFP/RFP minigene ratio, 48 h; active = well fitted inhibition curve with a large enough effect in the signal ratio, with a control signal flat, not every such curve was filed as active; inconclusive = small, poorly fitted or top-dose-only effect, or effect the other way, or a change in a side signal; the % refers to the signal ratio; also: potency is read from the fitted curve at half-maximal effect
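S3 HeLa cells stably expressing lamin A-EGFP splicing minigene plus DsRed2, 600 cells/well, 48 h compound exposure at 37C. Laser-scanning cytometry; analysed as GFP (500-530 nm)/RFP (575-640 nm) total intensity ratio; 0.5% DMSO vehicle.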
IMPase inh: membrane-permeable compound that blocks inositol monophosphatase; 120,000 tested, under 10 active; AID 901; inhibition (IP1 accumulation), % at 46.1 µM; CHO-M1 cells, IP1 accumulation, HTRF TR-FRET ratio; P97697; active = well fitted curve in the direction sought with a large enough effect in the signal ratio, not every such curve was filed as active; inconclusive = small, poorly fitted or top-dose-only effect, or a change in a side signal; inactive = no such curve, though single readings can be large or run the other way; the % refers to the signal ratio;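 also: cells stimulated with carbachol in lithium chloride buffer; plate controls were DMSO basal wells for no effect and reference inhibitor wells for full effect; higher means more IMPase inhibition seen as more IP1 and lower FRET ratio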
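CHO-M1 cells (CHO stably expressing M1 receptor), compound up to 46 uM final, stimulated with carbachol (50 uM as added) in buffer with 50mM LiCl, pH 7.4, 30 min at 37C. Cytosolic IP1 read by TR-FRET; AC50 from Hill fits.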
ALDH1A1 inh: inhibitors of human aldehyde dehydrogenase 1A1. P00352. Purified ALDH1A1, NADH fluorescence, propionaldehyde substrate. Potency, µM (top dose mostly 75.3 µM), inactives show top-dose activity, negative = inhibition, usual class: inhibitors. actives 7.3% (n = 220,000);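 also: potency is read from the fitted curve at half-maximal effect; plate controls were no enzyme wells and a reference inhibitor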
Target sequence (P00352 whole entry, looked up): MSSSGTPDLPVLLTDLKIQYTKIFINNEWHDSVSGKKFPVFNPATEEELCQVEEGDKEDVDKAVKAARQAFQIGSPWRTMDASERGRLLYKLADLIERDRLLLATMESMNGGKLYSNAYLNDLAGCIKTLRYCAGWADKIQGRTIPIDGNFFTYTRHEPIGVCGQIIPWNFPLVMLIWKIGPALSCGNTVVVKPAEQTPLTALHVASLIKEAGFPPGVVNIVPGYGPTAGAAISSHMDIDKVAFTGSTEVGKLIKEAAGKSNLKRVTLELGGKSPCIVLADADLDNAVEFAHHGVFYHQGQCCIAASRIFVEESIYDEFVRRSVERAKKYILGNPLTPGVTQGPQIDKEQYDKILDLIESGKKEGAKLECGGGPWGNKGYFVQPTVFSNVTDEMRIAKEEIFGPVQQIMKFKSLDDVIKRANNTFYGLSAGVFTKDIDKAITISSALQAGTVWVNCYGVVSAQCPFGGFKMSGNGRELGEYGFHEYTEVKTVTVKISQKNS
KinaseGlo FLuc: Kinase-Glo luciferase inhibition (counter-screen); Q27757; Kinase-Glo luciferase, ATP luminescence, 8 min; Potency, µM (titrated, usually from 38.3 µM), for inactives: top-dose activity change, negative = inhibition, actives largely listed as inhibitors; actives 0.28% (n = 200,000); active = well fitted inhibition curve with a large enough effect; inconclusive = small, poorly fitted or top-dose-only effect; also: potency is read from the fitted curve at half-maximal effect; nearly all actives have a fitted effect of over 60% in size
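Luminescence was the read-out, taken after 8-minute incubation at ambient temperature. Luciferase turned over luciferin with 10 uM ATP in imidazole pH 7.2 buffer containing KCl, MgCl2, Tween 20 and BSA.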
HPGD inh: HPGD (human) dehydrogenase inhibition; Potency, µM, inactives show at the highest dose activity change, negative = inhibition, most hits filed as inhibitors; P15428; actives 4.3% (n = 150,000); purified HPGD, NADH fluorescence kinetic, PGE2 substrate; also: potency is read from the fitted curve at half-maximal effect
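NADH formation kinetics: reaction with 30 uM PGE2 and 1 mM NAD+ (final), 20 nM enzyme, Tris-HCl pH 8 with Tween 20, after 15 min compound preincubation at room temperature. Fluorescence change, last versus first of five reads.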
* = called active by the depositor; ? = inconclusive; . = no result shown; [ ] = remark or other dose. An excerpt weighted towards active compounds, which were near 10% of everything screened. Unless noted, calls follow the shape of the dose curve; as a rule, active = well fitted inhibition curve with a large enough effect (not every such curve was filed as active); inconclusive = small, poorly fitted or top-dose-only effect, or another doubt; inactive = no such curve, though single readings can be large or run the other way. Unless noted, % is scaled to controls: 0 for no effect and ±100 for the full control effect.

SMILES	PNC inhibitor	Lamin A splicing	IMPase inh	ALDH1A1 inh	KinaseGlo FLuc	HPGD inh
CCc1c(C)nc2ncnn2c1N1CCCC(C(=O)Nc2ccc(NC(C)=O)cc2)C1 (stereo not given)	6.5	13.6%	-17.5	12.6µM*	-5.1%	?
Cc1cc2c(c(=O)n1CC1CCCO1)C(c1ccc3c(c1)OCO3)C(C#N)=C(N)O2 (stereo not given)	-18.1	-1.4%	1.6	11.2µM*	4.4%	-16.1%
O=[N+]([O-])c1cccc(/C=N/n2c(COc3ccccc3)n[nH]c2=S)c1	-3.3	-2.2%[0.0737 µM]	5.5	?	4.7%	3.98µM*
COc1ccccc1OCCNC(=O)c1cc(F)c(F)cc1Cl	30.0	-11.3%	.	-11.1%	-2.6%	-18.0%
CCOC(=O)C1CCCN(C(=O)c2cc(-c3ccccc3)on2)C1 (stereo not given)	1.8	-5.1%	?	-7.5%	-0.3%	28.2µM*
CC(=O)c1cccc(OCC(=O)c2cc(C)n(-c3cc(C)on3)c2C)c1	?	?	1.6	7.0%	8.2%	-18.9%
O=C(c1ccccc1F)N1CCN(c2ncccn2)CC1	126.2	6.8%	0.9	?	-0.4%	-13.9%
O=c1c(Cl)nc2cc(Cl)ccc2n1CCNc1ncc(C(F)(F)F)cc1Cl	35.6	?	-2.9	1.5%	2.9%	-13.8%
CCc1ccccc1NS(=O)(=O)c1ccc2[nH]cc(C(=O)NC3CCCC3)c(=O)c2c1	21.0	?	.	20µM*	-2.5%	-27.6%
Cc1nnc(SCC(=O)N2CCN(C(=O)c3ccco3)CC2)n1-c1ccccc1	.	.	.	28.2µM*	-3.0%	.
Cc1cn2c(=O)cc(COC(=O)c3ccc(NC(=O)c4ccccc4C)cc3)nc2s1	.	-7.4%[46 µM]	.	.	.	.
C/C(Cl)=C/CCl	.	.	.	?	.	-6.9%
CCCCC(=O)Nc1nc(C)c(-c2csc(Nc3cc(Cl)ccc3OC)n2)s1	11.3	9.7%	-6.6	10µM*	-4.3%	?
CN(C)S(=O)(=O)c1cccc(NC(=S)NCc2ccco2)c1	.	.	.	31.6µM*	4.0%	.
CCOc1ccc(C(=O)NN2C(=O)C3C4C=CC(O4)C3C2=O)cc1 (stereo not given)	8.4	6.7%	5.0	12.6µM*	0.7%	7.6%
CCOc1ccc(S(=O)(=O)Nc2ccc(O)c(Sc3ncn[nH]3)c2)cc1	19.9	?	-1.4	-12.1%	1.4%	-10.9%
Cn1cnnc1Sc1nc2c(c(=O)n(C)c(=O)n2C)n1Cc1ccccc1Cl	-92.5*	1.0%	10.4	-9.8%	0.0%	6.1%
COc1ccc(-n2c(CCC(=O)O)ccc2-c2ccccc2)c(OC)c1	.	.	-10.7	.	.	.
O=C(O)c1ccc(/C=C2\SC(=Nc3ccccc3)N(c3ccccc3)C2=O)cc1	.	.	.	15.8µM*	1.6%	.
Cc1ccc(NC(=O)CSc2nc3nccnc3c(=O)n2CCc2c[nH]c3ccccc23)cc1C	.	2.5%[46 µM]	.	.	.	.
CCOC(=O)c1c(C)[nH]c(C)c1S(=O)(=O)N1CCC(C(=O)N2CCN(c3cccc(C)c3)C(C)C2)CC1 (stereo not given)	.	3.2%[46 µM]	.	.	.	.
CN(c1ccccc1)S(=O)(=O)c1cccc(C(=O)NCCc2ccc(O)c(O)c2)c1	.	-23.7%[46 µM]	.	28.2µM*	6.5%	.
CS(=O)(=O)c1ccc(C2=C(c3ccccc3)C(=O)OC2)cc1	.	-10.9%	.	2.82µM*	-4.5%	15.2%
COc1ccccc1CNC(=O)N/C=C/c1ccc(Cl)cc1	.	1.6%[9.22 µM]	.	25.1µM*	-4.2%	.
CN(Cc1ccccc1)C(=O)CSc1nc2ccsc2c(=O)n1-c1ccc(F)cc1	.	9.2%[46 µM]	.	.	.	.
Nc1c(N=Nc2ccc(-c3ccc(N=Nc4cc(S(=O)(=O)O)c5ccccc5c4N)cc3)cc2)cc(S(=O)(=O)O)c2ccccc12	.	.	.	25.1µM*	?	15.8µM*
COc1ccc2c(C)c(C(=O)O)oc2c1	?	15.9%	-19.8	?	-2.1%	-29.2%
